These results are taken from PubChem BioAssay (NCI).

This is part of a sample that, as a whole, favours compounds with a hit. Of some 83,000 tested, about 20% had one in any assay.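 Note: values are percent growth. 100 is the growth of untreated cells, values between 100 and 0 indicate rising inhibition; between -100 and 0 indicates cell death.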 Unmarked numbers belong to inactive results. Activity calls are given as the source filed them. Rule for the calls: active = growth percent below 10; inactive = the rest.

Among the test systems are HCT-15 colon; SNB-75 CNS; SNB-19 CNS; U251 CNS; SK-MEL-5 melanoma; LOX IMVI melanoma; SK-MEL-28 melanoma; SK-MEL-2 melanoma; EKVX NSCLC; SN12C renal; UO-31 renal; TK-10 renal; ACHN renal; CAKI-1 renal; A498 renal; CCRF-CEM leukemia; MOLT-4 leukemia; PC-3 prostate; UACC-62 melanoma.
What all share (assay): NCI-60 one-dose screen, 48 h (100 = growth as untreated, 0 = no growth, -100 = all killed)
Holding throughout (conditions): 10 µM unless noted

As for `COc1ccc(CCn2cncc2-c2c[nH]c3ccccc23)cc1`, the growth is 93.1% in the assay on HCT-15 colon; 44.4% in the assay with SNB-75 CNS; 91.4% in the assay with SNB-19 CNS; 95.7% in the assay with U251 CNS; 88.2% in the assay on SK-MEL-5 melanoma; 88.3% in the assay on LOX IMVI melanoma. Further, the growth in the assay with SK-MEL-28 melanoma was 101%; with SK-MEL-2 melanoma, 88.6%; in the assay on EKVX NSCLC, 71.4%; with SN12C renal it was 80.8%; with UO-31 renal, 50.7%; in the assay with TK-10 renal, 141%. Further, the growth is 87% in the assay on ACHN renal; 68.7% with CAKI-1 renal; 69.5% with A498 renal; 101% in the assay with CCRF-CEM leukemia; 93.1% in the assay with MOLT-4 leukemia.

Take `CC1=C(C(=O)/C=C/c2ccc(N(C)C)cc2)C(c2ccccc2)NC(=S)N1` (stereo not given): the growth with HCT-15 colon is 105%; in the assay on SNB-75 CNS, 86.9%; with SNB-19 CNS, 95.1%; with U251 CNS, 101%; in the assay with PC-3 prostate it was 98.3%; in the assay with SK-MEL-5 melanoma it was 99.3%. Also, the growth in the assay on UACC-62 melanoma was 94.3%; with LOX IMVI melanoma it was 98.5%; in the assay on SK-MEL-28 melanoma, 110%; in the assay with SK-MEL-2 melanoma, 102%; in the assay with EKVX NSCLC, 97.7%; with SN12C renal, 96.9%. Besides, the growth in the assay on UO-31 renal is 75.4%; in the assay with TK-10 renal, 107%; with ACHN renal, 100%; with CAKI-1 renal, 89.8%; with CCRF-CEM leukemia, 108%; in the assay on MOLT-4 leukemia it was 101%.

Consider `CCNC(=O)Oc1ccc(/C(=C(\C)c2ccccc2)c2ccc(OCCN(CC)CC)cc2)cc1`, for which the growth in the assay with HCT-15 colon is 16.5%; in the assay with SNB-75 CNS, 78.5%; in the assay on SNB-19 CNS, 86.9%; with U251 CNS, 68.2%; in the assay on PC-3 prostate, 70.8%; in the assay with SK-MEL-5 melanoma it was 34.4%. Besides, the growth in the assay with UACC-62 melanoma was 59.1%; in the assay on LOX IMVI melanoma it was 65.3%; in the assay on SK-MEL-28 melanoma, 63.3%; in the assay with SK-MEL-2 melanoma it was 97.6%; in the assay on EKVX NSCLC, 96%; in the assay with SN12C renal it was 82.1%. For the same compound, the growth in the assay on UO-31 renal was 61.6%; in the assay with ACHN renal, 102%; in the assay on CAKI-1 renal, 59.3%; in the assay on CCRF-CEM leukemia it was 84%; with MOLT-4 leukemia, 76.2%.

Turning to `O=C(c1ccccc1)N1N=C(c2ccc(-n3ccc(C(F)(F)F)n3)c(F)c2)CC1c1ccc[nH]1` (stereo not given), the growth is 100% in the assay with HCT-15 colon; 98.4% in the assay on SNB-75 CNS; 99.1% in the assay with SNB-19 CNS; 98.5% with U251 CNS; 101% with PC-3 prostate; 103% in the assay on SK-MEL-5 melanoma. Also, the growth in the assay on UACC-62 melanoma was 101%; with LOX IMVI melanoma it was 101%; in the assay on SK-MEL-28 melanoma, 111%; in the assay on SK-MEL-2 melanoma, 102%; with EKVX NSCLC it was 100%; in the assay on SN12C renal, 101%. Besides, the growth is 90.4% with UO-31 renal; 99.2% with TK-10 renal; 110% in the assay with ACHN renal; 98.3% with CAKI-1 renal; 105% in the assay on CCRF-CEM leukemia; 98.8% in the assay on MOLT-4 leukemia.

For the compound `Cc1nc(N)nc(N[C@@H](C)c2nc3cccc(NCc4ccc(C(=O)NO)cc4)c3c(=O)n2-c2ccccc2)n1`, the growth in the assay on HCT-15 colon is 110%; in the assay with SNB-75 CNS, 69.6%; in the assay on SNB-19 CNS, 71.3%; with U251 CNS, 52.7%; with PC-3 prostate, 88%; in the assay on SK-MEL-5 melanoma it was 77.3%. The growth with UACC-62 melanoma was 59.1%; with LOX IMVI melanoma it was 72.8%; in the assay with SK-MEL-28 melanoma, 70%; with SK-MEL-2 melanoma, 74.7%; in the assay with EKVX NSCLC, 76.8%; in the assay with SN12C renal, 84.5%. Further, the growth in the assay on TK-10 renal was 80.3%; in the assay on ACHN renal, 101%; in the assay with CAKI-1 renal it was 77.5%; in the assay with CCRF-CEM leukemia, 23.2%; in the assay on MOLT-4 leukemia it was 32.9%.

In the case of `O=C1CC(=O)OC(c2ccc([N+](=O)[O-])cc2)O1`, the growth was -48.8% (active) in the assay on HCT-15 colon; 9.16% (active) with SNB-75 CNS; 55.2% with SNB-19 CNS; 4.05% (active) with U251 CNS; 37% in the assay on PC-3 prostate; 18.4% in the assay with SK-MEL-5 melanoma. For the same compound, the growth in the assay on UACC-62 melanoma was -72.2% (active); in the assay with LOX IMVI melanoma, -84.5% (active); with SK-MEL-28 melanoma, -17.3% (active); in the assay on SK-MEL-2 melanoma, -40.2% (active); with EKVX NSCLC, 47.8%; in the assay with SN12C renal, -37.6% (active). In addition, the growth is -15.5% (active) with TK-10 renal; -76.2% (active) with ACHN renal; -45.7% (active) with CAKI-1 renal; 104% in the assay on A498 renal; 15.3% in the assay on CCRF-CEM leukemia.

On to `COc1cc(-c2cc(-c3ccc(N(C)C)cc3)nc(N3CCOCC3)c2C#N)cc(OC)c1OC`, for which the growth in the assay on HCT-15 colon is 44.1%; in the assay with SNB-75 CNS, 25.3%; with SNB-19 CNS, 45%; in the assay on U251 CNS, 24.2%; with PC-3 prostate it was 44.4%; in the assay with SK-MEL-5 melanoma it was 3.48% (active). Further, the growth is -39% (active) with UACC-62 melanoma; -58.6% (active) with LOX IMVI melanoma; 65.4% in the assay on SK-MEL-28 melanoma; 34.5% in the assay on SK-MEL-2 melanoma; 51.2% in the assay on EKVX NSCLC; 53.4% in the assay with SN12C renal. Also, the growth was 54.8% in the assay with UO-31 renal; 38.4% in the assay on TK-10 renal; 46.1% in the assay with ACHN renal; 29.8% in the assay with CAKI-1 renal; 30.3% with CCRF-CEM leukemia.

Take `NC(=S)N1N=C(c2ccccc2)CC1c1cn(-c2ccccc2)nc1-c1ccc(OCc2ccccc2)cc1` (stereo not given): the growth with HCT-15 colon is 106%; in the assay with SNB-75 CNS it was 95.1%; with SNB-19 CNS, 97.3%; in the assay with U251 CNS it was 97%; in the assay with PC-3 prostate, 89.2%; in the assay on SK-MEL-5 melanoma, 99.4%. The growth with UACC-62 melanoma was 86.3%; with LOX IMVI melanoma, 99.3%; in the assay with SK-MEL-28 melanoma, 112%; in the assay with SK-MEL-2 melanoma it was 90.4%; in the assay on EKVX NSCLC, 78.3%; in the assay with SN12C renal, 93.2%. The growth in the assay with UO-31 renal was 84.7%; in the assay with TK-10 renal, 102%; in the assay on ACHN renal it was 100%; with CAKI-1 renal, 92.7%; in the assay with A498 renal, 94.5%; in the assay on CCRF-CEM leukemia, 103%. The growth with MOLT-4 leukemia is 98.7%.

As for `CCOC(=O)c1cc(C#N)n2ccc3ccccc3c12`, the growth in the assay on HCT-15 colon was 96.6%; in the assay with SNB-75 CNS, 76.2%; in the assay on U251 CNS, 96.9%; with PC-3 prostate, 102%; in the assay with SK-MEL-5 melanoma it was 97.4%; in the assay with UACC-62 melanoma, 91.5%. In addition, the growth is 95.7% with LOX IMVI melanoma; 106% with SK-MEL-28 melanoma; 106% in the assay on SK-MEL-2 melanoma; 90.9% in the assay with EKVX NSCLC; 94.5% in the assay with SN12C renal; 101% in the assay with UO-31 renal. In addition, the growth was 91.3% with TK-10 renal; 109% with ACHN renal; 90.2% with CAKI-1 renal; 98.8% in the assay with CCRF-CEM leukemia; 96.2% in the assay on MOLT-4 leukemia.

Regarding `O=C1Nc2cc(-c3cccc(O)c3)ccc2/C1=C/c1ccc[nH]1`, the growth in the assay with HCT-15 colon is 9.89% (active); with SNB-75 CNS, -13.7% (active); with SNB-19 CNS, 43.4%; with U251 CNS it was 25.9%; with PC-3 prostate, 35.4%; in the assay with SK-MEL-5 melanoma, 6.19% (active). For the same compound, the growth with UACC-62 melanoma was 24.1%; in the assay on LOX IMVI melanoma, 7.66% (active); with SK-MEL-28 melanoma, 16.4%; in the assay with SK-MEL-2 melanoma, 3.73% (active); in the assay on EKVX NSCLC it was 22.6%; in the assay on SN12C renal it was 15.5%. The growth in the assay with UO-31 renal is -1.56% (active); in the assay with TK-10 renal, 16.4%; in the assay on ACHN renal it was 11%; in the assay with CAKI-1 renal it was 5.88% (active); in the assay on CCRF-CEM leukemia it was 13.4%; with MOLT-4 leukemia, 15.4%.
